Data on eight molecules can be found in PubChem BioAssay (NCI).

Test in all cases: NCI-60 one-dose screen, 48 h (100 = growth as untreated, 0 = no growth, -100 = all killed)
One assay concerns HCT-15 colon. The conditions noted are these: 10 µM unless noted.
The subject of a further assay is HT29 colon. As to conditions: 10 µM unless noted.
The test system of the next assay is SNB-75 CNS. As to conditions: 10 µM unless noted.
The test system of a further assay is SNB-19 CNS. As to conditions: 10 µM unless noted.
The test system of a further assay is U251 CNS. The conditions noted are these: 10 µM unless noted.
A further assay concerns PC-3 prostate. As to conditions: 10 µM unless noted.
For a further assay, the system named is SK-MEL-5 melanoma. As to conditions: 10 µM unless noted.
The subject of a further assay is UACC-62 melanoma. The conditions noted are these: 10 µM unless noted.
The next assay relates to LOX IMVI melanoma. As to conditions: 10 µM unless noted.
A further assay concerns SK-MEL-28 melanoma. The conditions noted are these: 10 µM unless noted.
For another assay, the system named is SK-MEL-2 melanoma. As to conditions: 10 µM unless noted.
A further assay concerns EKVX NSCLC. The conditions noted are these: 10 µM.
A further assay concerns SN12C renal. As to conditions: 10 µM unless noted.
The next assay deals with UO-31 renal. As to conditions: 10 µM unless noted.
The subject of a further assay is TK-10 renal. As to conditions: 10 µM unless noted.
In a further assay the test system is ACHN renal. The conditions noted are these: 10 µM unless noted.
The next assay concerns CAKI-1 renal. The conditions noted are these: 10 µM unless noted.
For a further assay, the system named is A498 renal. The conditions noted are these: 10 µM unless noted.
A further assay relates to CCRF-CEM leukemia. As to conditions: 10 µM.
The next assay relates to MOLT-4 leukemia. As to conditions: 10 µM unless noted.

About 83,000 compounds went through this panel and 20% of them were active in at least one assay; those are over-represented in the sample as a whole.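 Values shown are percent growth following 48 h exposure of cells in 96-well plates to a single concentration of compound; below 10 was considered active.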 A number with no mark means an inactive call. Calls of active or inactive are those of the source.

For `COc1ccc2sc(-n3nc4nc5n(c(=O)c4c3N)-c3ccccc3Sc3ccccc3-5)nc2c1`, the growth is 82.6% in the assay with HCT-15 colon; 73.6% in the assay with HT29 colon; 73.8% in the assay on SNB-75 CNS; 79.7% in the assay with SNB-19 CNS; 82.2% in the assay on U251 CNS; 48.7% in the assay on PC-3 prostate. The growth in the assay on SK-MEL-5 melanoma was 41.1%; with UACC-62 melanoma, 64.1%; in the assay with LOX IMVI melanoma, 79.8%; in the assay on SK-MEL-28 melanoma, 92.6%; with SK-MEL-2 melanoma, 81.5%; in the assay on EKVX NSCLC it was 42.1%. Also, the growth in the assay on SN12C renal was 76.7%; with UO-31 renal it was 31.8%; with TK-10 renal, 102%; in the assay on ACHN renal, 72.3%; in the assay on CAKI-1 renal, 57.7%; with A498 renal it was 117%. Also, the growth in the assay with CCRF-CEM leukemia was 68.1%; in the assay with MOLT-4 leukemia, 49.4%.
For the molecule `c1ccc(Nc2ccccn2)cc1`, the growth in the assay on HCT-15 colon was 96.2%; in the assay on HT29 colon, 99.4%; in the assay on SNB-75 CNS, 118%; with SNB-19 CNS, 98.9%; in the assay on U251 CNS it was 103%; in the assay with PC-3 prostate, 102%. The growth with SK-MEL-5 melanoma is 106%; with UACC-62 melanoma it was 93.7%; with LOX IMVI melanoma, 102%; in the assay on SK-MEL-28 melanoma it was 112%; in the assay with SK-MEL-2 melanoma, 102%; in the assay with EKVX NSCLC, 108%. Besides, the growth in the assay on SN12C renal is 94.6%; in the assay on UO-31 renal, 88%; with TK-10 renal it was 95.5%; in the assay on ACHN renal, 106%; in the assay with CAKI-1 renal, 101%; in the assay on A498 renal, 122%. In addition, the growth with CCRF-CEM leukemia was 85%; with MOLT-4 leukemia it was 84%.
For `CCCC(=O)NNc1[nH]c(-c2cc(OC)c(OC)c(OC)c2)cc1C(=O)OCC`, the growth in the assay on HCT-15 colon is 116%; in the assay on HT29 colon, 114%; in the assay with SNB-75 CNS it was 114%; with SNB-19 CNS, 110%; in the assay on U251 CNS, 103%; in the assay with PC-3 prostate, 111%. Also, the growth in the assay on SK-MEL-5 melanoma was 112%; with UACC-62 melanoma it was 102%; with LOX IMVI melanoma, 105%; in the assay with SK-MEL-28 melanoma it was 122%; with SK-MEL-2 melanoma, 103%; in the assay with EKVX NSCLC, 103%. Also, the growth was 108% with SN12C renal; 88.7% in the assay with UO-31 renal; 74.1% in the assay on TK-10 renal; 81% in the assay on ACHN renal; 73.1% in the assay with CAKI-1 renal; 120% in the assay on A498 renal. Moreover, the growth with CCRF-CEM leukemia is 9.44% (active); in the assay on MOLT-4 leukemia, 1.13% (active).
Consider `C/C(=N\Nc1ccc(Cl)cn1)c1ccc2ccccc2n1`, for which the growth with HCT-15 colon was 13.4%; in the assay on HT29 colon, 16.3%; in the assay on SNB-75 CNS, 32.5%; in the assay on SNB-19 CNS it was 24.7%; in the assay with U251 CNS, 6.99% (active); in the assay on PC-3 prostate, 17.7%. The growth in the assay on SK-MEL-5 melanoma is -45% (active); with UACC-62 melanoma it was -7.97% (active); with LOX IMVI melanoma, 2.73% (active); in the assay on SK-MEL-28 melanoma, 17.5%; with SK-MEL-2 melanoma, 35.5%; in the assay with EKVX NSCLC, 11.1%. For the same molecule, the growth is 18% in the assay with SN12C renal; 2.27% (active) with UO-31 renal; 56.3% in the assay on TK-10 renal; 8.37% (active) in the assay on ACHN renal; 7.16% (active) in the assay on CAKI-1 renal; -15.7% (active) in the assay with A498 renal. Further, the growth in the assay on CCRF-CEM leukemia and in the assay with MOLT-4 leukemia was 3.63% (active) throughout.
In the case of `C/C=C(/C)C(=O)OC1C=C(CO)C(=O)C(OC(=O)C(C)(O)C(C)Cl)C1C(C)C` (stereo not given), the growth in the assay on HCT-15 colon is -20.7% (active); in the assay on HT29 colon it was -32.5% (active); in the assay on SNB-75 CNS, 20%; in the assay with SNB-19 CNS, -1.69% (active); with U251 CNS, -50% (active); in the assay with PC-3 prostate, -24.8% (active). The growth in the assay on SK-MEL-5 melanoma is -93% (active); in the assay on UACC-62 melanoma, -77% (active); in the assay with LOX IMVI melanoma it was -75.4% (active); with SK-MEL-28 melanoma, -48.9% (active); in the assay on SK-MEL-2 melanoma, -23.5% (active); with EKVX NSCLC it was -15% (active). For the same molecule, the growth is -35.4% (active) in the assay on SN12C renal; -96.5% (active) in the assay with UO-31 renal; -17.4% (active) in the assay with TK-10 renal; -96.7% (active) in the assay on ACHN renal; -44.5% (active) in the assay with CAKI-1 renal; -74.6% (active) in the assay on A498 renal. Besides, the growth in the assay on CCRF-CEM leukemia is 1.18% (active); with MOLT-4 leukemia, 0.566% (active).
For the molecule `CCS(=O)(=O)OCCO[C@H]1Cc2cc3ccc(=O)oc3cc2OC1(C)C`, the growth in the assay with HCT-15 colon was 109%; with HT29 colon, 101%; in the assay on SNB-75 CNS, 101%; with SNB-19 CNS it was 105%; in the assay with U251 CNS, 96.7%; with PC-3 prostate, 101%. Moreover, the growth with SK-MEL-5 melanoma was 101%; with UACC-62 melanoma, 102%; in the assay with LOX IMVI melanoma it was 109%; in the assay with SK-MEL-28 melanoma it was 116%; in the assay on SK-MEL-2 melanoma, 96.8%; with EKVX NSCLC, 107%. In addition, the growth is 107% with SN12C renal; 86.9% in the assay with UO-31 renal; 102% with TK-10 renal; 107% in the assay on ACHN renal; 95% with CAKI-1 renal; 102% in the assay on A498 renal. The figures for the growth with CCRF-CEM leukemia and in the assay with MOLT-4 leukemia were 115% and 107%, respectively.
As for `Brc1ccc(-c2nc3ccccc3s2)cc1`, the growth was 91.6% with HCT-15 colon; 107% with HT29 colon; 80.6% with SNB-75 CNS; 94.9% in the assay with SNB-19 CNS; 96.1% in the assay with U251 CNS; 83.6% with PC-3 prostate. Also, the growth was 94.4% in the assay on SK-MEL-5 melanoma; 89.1% in the assay on UACC-62 melanoma; 89.5% in the assay with LOX IMVI melanoma; 109% with SK-MEL-28 melanoma; 105% in the assay with SK-MEL-2 melanoma; 75.4% in the assay on EKVX NSCLC. Also, the growth in the assay with SN12C renal was 95%; in the assay with UO-31 renal, 59.5%; with TK-10 renal, 142%; in the assay with ACHN renal, 92%; in the assay with CAKI-1 renal, 73.4%; with A498 renal, 77.2%. In addition, the growth in the assay on CCRF-CEM leukemia is 95.5%; in the assay with MOLT-4 leukemia it was 88.1%.
For `COc1cc(N2C(=O)C=CC2=O)ccc1N1C(=O)C=CC1=O`, the growth with HCT-15 colon is 109%; in the assay on HT29 colon, 102%; with SNB-75 CNS, 90.2%; in the assay on SNB-19 CNS, 107%; in the assay with U251 CNS, 97.5%; in the assay with PC-3 prostate, 94.8%. Further, the growth in the assay on SK-MEL-5 melanoma was 104%; in the assay with UACC-62 melanoma it was 106%; in the assay with LOX IMVI melanoma, 99.1%; in the assay with SK-MEL-28 melanoma, 103%; in the assay on SK-MEL-2 melanoma it was 113%; with EKVX NSCLC, 94.2%. The growth in the assay on SN12C renal was 105%; in the assay on UO-31 renal, 87.1%; in the assay with TK-10 renal it was 86.4%; in the assay with ACHN renal, 96.6%; in the assay on CAKI-1 renal, 93.7%; in the assay on A498 renal, 74.9%. Besides, the figures for the growth in the assay on CCRF-CEM leukemia and in the assay on MOLT-4 leukemia were 18.9% and 100%, respectively.
